# Measurements reported in PubChem BioAssay (NCI).
# About 83,000 compounds went through this panel and 20% of them were active in at least one assay; those are over-represented in the sample as a whole.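 48-hour exposure, single concentration, 96-well plates; percent growth endpoint where 0 means no net growth. Active: below 10.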 Values without a mark were called inactive. The source made the active and inactive calls.
# Tested on: MDA-MB-468 breast
# Assay: NCI-60 one-dose screen, 48 h (100 = growth as untreated, 0 = no growth, -100 = all killed)
# Conditions: 10 µM unless noted
row,SMILES,growth
1,C=CC(=O)N1CCC=C(c2cc3c(N[C@H](C)c4ccccc4)ncnc3[nH]2)C1,9.58% (active)
2,Cn1c(=O)c2[nH]c(N/N=C/c3ccccc3Br)nc2n(C)c1=O,115%
3,Cc1ccc(-c2nc3ccccn3c2/C=C2/C(=O)Nc3cc(Cl)ccc32)cc1,67%
4,C/C(=C(\c1ccc(OCCN2CCCCCC2)cc1)c1ccc(OC(=O)c2ccccc2)cc1)c1ccc(Cl)cc1,45.5%
5,Cc1cc(C)c(/C=C2\C(=O)Nc3ccc(NC(=O)CCCCCCC(=O)NO)cc32)[nH]1,13%
6,C=C(c1ccc(OC)c(/C=C/C(=O)c2ccc3c(c2)OCO3)c1)c1cc(OC)c(OC)c(OC)c1,37.4%
7,COc1ccc(-c2ccc3ncc4c(c3c2)n(-c2ccc(N3CCNCC3)c(C(F)(F)F)c2)c(=O)n4C)cn1,-87% (active)
8,COc1ccc2c(c1)/C(=C\c1c[nH]c3ccc(F)cc13)C(=O)N2,2.93% (active)
9,CCCc1n(Cc2ccc3ccccc3n2)cc[n+]1Cc1ccc2ccccc2c1,-28.4% (active)
10,O=C1/C(=C/c2cccc([N+](=O)[O-])c2)COc2ccc(O)cc21,36.9%
11,Cc1ccc(-c2nc3nc(-c4ccc(F)cc4)nc(N4CCNCC4)c3o2)cc1,54.3%
12,O=C(Cn1cc(COc2ncnc3c2cnn3-c2ccccc2)nn1)Nc1ccccn1,97.7%
13,Cn1cc(-c2noc(-c3cn(C)c4ncc(F)cc34)n2)c2cc(Br)ccc21,61.3%
14,Nc1[nH]n2cc(-c3ccc(F)cc3)nc2c1N=Nc1ccc(S(N)(=O)=O)cc1,83.4%
15,CC1CCC(C(C)C)C(NN)C1 (stereo not given),110%
16,COc1cc(Cc2cc(OC)c(O)c(OC)c2)cc(OC)c1O,65.2%
17,CC(C)(C)c1nc2c(s1)c1nc(N)ncc1c1ccc(NS(=O)(=O)c3c(F)cccc3F)c(F)c12,60.2%
18,CCCC(=O)Oc1ccc(/C(=C(/CC)Cc2ccccc2)c2ccc(OCCN3CCCC3)cc2)cc1,42.8%
19,Cc1ccc2c(C(C[N+](=O)[O-])c3ccccc3)c(-c3ccccc3)[nH]c2c1 (stereo not given),-9.08% [9.5 µM] (active)
20,COc1ccc(CSc2nc3cc(OC)c(OC)cc3c(=O)n2-c2ccc(Cl)cc2)cc1,103%

row,SMILES,growth
1,CC1(c2ccccc2)NC(=O)NC1=O (stereo not given),105%
2,O=C(C[C@]1(O)C(=O)Nc2ccccc21)c1cccc(C(F)(F)F)c1,83.9%
3,CCOC(=O)c1ccccc1NC1=C(Cl)C(=O)c2nc(C)ccc2C1=O,97.3%
4,O=C(O)c1ccc(-n2cc(CNc3ccc(F)cc3)c(-c3ccc(C(F)(F)F)cc3)n2)cc1,83.2%
5,CCOc1ccccc1/C=N\N=C(\N)N/N=C/c1ccccc1OCC,-8.3% (active)
6,CCc1ccccc1-n1c(-c2ccc(OC)cc2)cc(-c2ccc(OC)cc2)c(C#N)c1=O,96.9%
7,CC(C)C(C(=O)NCCN1CCOCC1)N1C(=O)/C(=C/c2ccc(Br)cc2)SC1=S (stereo not given),99.2%
8,CCC(C)N(CCNc1cc(OC)cc2cccnc12)CC(C)C (stereo not given),-52.5% (active)
9,COc1c(F)cc(-n2c(C(=O)N3CC(F)C3)cc3cccnc32)cc1F,98.4%
10,FC(F)(F)c1nc2c(NCc3ccc(-c4ccccc4)cc3)cccc2[nH]1,70.2%
11,N/C(=N\C(N)=N\c1nc2ccccc2s1)c1cccc(Cl)c1,110%
12,COC(=O)C1=C(C)NC(C)=C(C(=O)OCC(C)C)C1c1ccccc1[N+](=O)[O-] (stereo not given),44.7%
13,O=[N+]([O-])c1ccc(C(Br)c2ccc([N+](=O)[O-])cc2)cc1,112%
14,Cc1cc(N2CCN(c3ccnc4cc(Cl)ccc34)CC2)nc(N2CCOCC2)n1,68.7%
15,Cc1ccc(C2=Nc3c(N)nc(N)nc3NC(c3cccc(Nc4ccnc5cc(C(F)(F)F)ccc45)c3)C2)cc1 (stereo not given),14.7%
16,O=C1C(Cl)=C(N/N=c2/[nH][nH]/c(=N/NC3=C(Cl)C(=O)c4ccccc4C3=O)c3ccccc23)C(=O)c2ccccc21,62.9%
17,Cc1cnc(C(=O)Nc2nc3ccc(S(=O)(=O)Nc4ccc(C(C)(C)C)cc4)cc3[nH]2)cn1,-11.4% (active)
18,Oc1ccccc1/C=N/Nc1nc2ccccc2s1,21.5%
19,N#Cc1cccc(F)c1,111%
20,COCCOC(=O)COc1ccc(OC)cc1,95.6%
